Measurements reported in PubChem BioAssay (NCATS).
Records with an inconclusive call do not appear. Where a call stands in place of a potency, no number is given. Active and inactive are the calls of the source. The call rests on the fitted dose curve; in most records, active means well fitted inhibition curve with a large enough effect; inconclusive means small, poorly fitted or top-dose-only effect; inactive means flat fitted curve, though single readings scatter.

Columns and labels:
Test in all cases: qHTS profiling for inhibitors of Plasmodium falciparum proliferation (AID 504749); further: nearly all actives have a fitted effect of over 60% in size
Conditions in all cases: P. falciparum in erythrocytes, SYBR Green DNA, 72 h; series mostly up to 28.7 µM
CP250 = tested on: CP250
Summary of the method: (§1)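 Quantitative HTS: compounds pinned into medium, infected erythrocytes added (0.3% parasitemia, 2.5% hematocrit), 72 h culture at 37 C under 5% CO2. Saponin/Triton lysis with SYBR Green I, overnight RT, then fluorescence read.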

CP252 = tested on: CP252
Summary of the method: as §1

CP256 = tested on: CP256
Summary of the method: as §1

CP260 = tested on: CP260
Summary of the method: as §1

CP262 = tested on: CP262
Summary of the method: as §1

CP265 = tested on: CP265
Summary of the method: as §1

CP268 = tested on: CP268
Summary of the method: as §1

CP269 = tested on: CP269
Summary of the method: as §1

CP286 = tested on: CP286
Summary of the method: as §1

CP266 = tested on: CP266
Summary of the method: as §1
Potency means the concentration at half of the fitted maximal effect.

| Structure (SMILES) | Potency (CP250) | Potency (CP252) | Potency (CP256) | Potency (CP260) | Potency (CP262) | Potency (CP265) | Potency (CP268) | Potency (CP269) | Potency (CP286) | Potency (CP266) |
| --- | --- | --- | --- | --- | --- | --- | --- | --- | --- | --- |
| CO[C@H]1C[C@@H]2CC[C@@H](C)[C@@](O)(O2)C(=O)C(=O)N2CCCC[C@H]2C(=O)O[C@H]([C@H](C)C[C@@H]2CC[C@@H](OC(=O)C(C)(CO)CO)[C@H](OC)C2)CC(=O)[C@H](C)/C=C(\C)[C@@H](O)[C@@H](OC)C(=O)[C@H](C)C[C@H](C)/C=C/C=C/C=C/1C | inactive | inactive | inactive | inactive | inactive | inactive | inactive | inactive | inactive | – |
| O=C(O)[C@H]1C(=CCO)O[C@H]2CC(=O)N12 | inactive | inactive | inactive | inactive | inactive | inactive | inactive | inactive | inactive | – |
| COc1ccc(C(=O)CCC(=O)O)c2ccccc12 | inactive | inactive | inactive | inactive | inactive | inactive | inactive | inactive | inactive | – |
| CC(C)OC(=O)Nc1ccc2nc(-c3cscn3)[nH]c2c1 | inactive | inactive | inactive | inactive | inactive | inactive | inactive | – | inactive | – |
| CC(C)C1=CC2=CC[C@@H]3[C@](C)(CCC[C@@]3(C)C(=O)O)[C@H]2CC1 | inactive | inactive | inactive | inactive | inactive | inactive | – | – | inactive | – |
| CCC(O)c1ccccc1 (stereo not drawn) | inactive | inactive | inactive | inactive | inactive | inactive | inactive | inactive | inactive | – |
| COc1ccc2c(c1)OC(C)(C)C(c1ccccc1)C2c1ccc(OCCN2CCCC2)cc1 (stereo not drawn) | 4.47 µM (active) | 3.98 µM (active) | 4.47 µM (active) | 3.98 µM (active) | 4.78 µM (active) | 3.98 µM (active) | – | 5.36 µM (active) | 3.16 µM (active) | 15.1 µM (active) |
| Cc1cccc(C)c1NC(=O)C1CCCCN1C (stereo not drawn) | inactive | inactive | inactive | inactive | inactive | inactive | inactive | inactive | inactive | – |
| O=C(O)CC/C=C\CC[C@@H]1[C@@H](N2CCCCC2)[C@@H](O)C[C@@H]1OCc1ccc(-c2ccccc2)cc1 | inactive | inactive | inactive | inactive | inactive | inactive | inactive | inactive | inactive | – |
| CSc1nc2cc(Oc3cccc(Cl)c3Cl)c(Cl)cc2[nH]1 | 2.24 µM (active) | 3.16 µM (active) | 1.78 µM (active) | 7.94 µM (active) | inactive | 2 µM (active) | – | 12 µM (active) | 10 µM (active) | – |
| FC(F)OC(Cl)C(F)(F)F (stereo not drawn) | inactive | inactive | inactive | inactive | inactive | inactive | – | inactive | inactive | inactive |
| CCC(=O)c1ccc2c(c1)N(CCCN1CCN(CCO)CC1)c1ccccc1S2 | 8.91 µM (active) | 11.2 µM (active) | 7.08 µM (active) | 10 µM (active) | 6.75 µM (active) | 8.91 µM (active) | 12 µM (active) | 9.53 µM (active) | 4.47 µM (active) | – |
| S=C=Nc1ccc(N=C=S)cc1 | inactive | inactive | inactive | inactive | inactive | inactive | inactive | inactive | inactive | – |
| CC1=C(/C=C/C(C)=C/C=C/C(C)=C/C(=O)Oc2c(C)c(C)c3c(c2C)CC[C@@](C)(CCC[C@H](C)CCC[C@H](C)CCCC(C)C)O3)C(C)(C)CCC1 | inactive | inactive | inactive | inactive | inactive | inactive | inactive | inactive | inactive | – |
| NCCO/C=C/[C@H](N)C(=O)O | inactive | inactive | inactive | inactive | inactive | inactive | inactive | inactive | inactive | – |
| O=C1[O][Bi][O]c2ccccc21 | inactive | inactive | inactive | inactive | inactive | inactive | inactive | inactive | inactive | – |

| Structure (SMILES) | Potency (CP250) | Potency (CP252) | Potency (CP256) | Potency (CP260) | Potency (CP262) | Potency (CP265) | Potency (CP268) | Potency (CP269) | Potency (CP286) | Potency (CP266) |
| --- | --- | --- | --- | --- | --- | --- | --- | --- | --- | --- |
| CC(=O)[O][Al][O]C(C)=O | inactive | inactive | inactive | inactive | inactive | inactive | – | – | inactive | inactive |
| OCCOCCOCCO | inactive | inactive | inactive | inactive | inactive | inactive | – | – | inactive | – |
| N=C(N)c1ccc(/C=C/c2ccc(C(=N)N)cc2O)cc1 | 11.2 µM (active) | 15.8 µM (active) | 0.447 µM (active) | 11.2 µM (active) | 1.35 µM (active) | 11.2 µM (active) | 9.53 µM (active) | 6.75 µM (active) | 4.47 µM (active) | – |
| Cc1ccc(S(=O)(=O)O)cc1C | inactive | inactive | inactive | inactive | inactive | inactive | inactive | inactive | inactive | – |
| FC(F)(F)COCC(F)(F)F | inactive | inactive | inactive | inactive | inactive | inactive | inactive | inactive | inactive | – |
| CN(C)C=Nc1c(I)cc(I)c(CCC(=O)O)c1I | inactive | inactive | inactive | inactive | inactive | inactive | – | inactive | inactive | inactive |
| Cc1cccc(C)c1NC(=O)NC1=CCCN1C | inactive | inactive | inactive | inactive | inactive | inactive | inactive | inactive | inactive | – |
| c1ccc2c(c1)Sc1ccccc1N2CCN1CCCC1 | 11.2 µM (active) | 11.2 µM (active) | 10 µM (active) | 7.94 µM (active) | inactive | 11.2 µM (active) | 9.53 µM (active) | 15.1 µM (active) | 10 µM (active) | – |
| COc1ccc2c(=O)c(C)c(-c3ccccc3)oc2c1CN(C)C | inactive | inactive | inactive | inactive | inactive | inactive | – | inactive | – | inactive |
| Cc1ncc(C[n+]2csc(CCO)c2C)c(N)n1 | inactive | inactive | – | inactive | inactive | inactive | inactive | inactive | inactive | inactive |
| O=C1N=C2SCCN2C(=O)C1Cc1ccc(Cl)cc1 (stereo not drawn) | inactive | inactive | inactive | – | inactive | inactive | inactive | inactive | inactive | inactive |
| C[C@H](N)C(=O)N[C@@H](C)P(=O)(O)O | inactive | inactive | inactive | – | inactive | inactive | inactive | inactive | inactive | inactive |
| O=P(O)(O)CP(=O)(O)O | inactive | inactive | inactive | inactive | inactive | – | – | inactive | inactive | inactive |
| F[Si-2](F)(F)(F)(F)F | inactive | inactive | inactive | inactive | – | inactive | inactive | inactive | inactive | inactive |
| CC(=O)Nc1ccc(NC(=S)NC(=O)c2ccc(C(C)(C)C)cc2)cc1 | inactive | inactive | inactive | – | inactive | – | inactive | inactive | – | inactive |
